Experiments:
Assay in all cases: log2 ratio of Biotin-Ahx-Ub-VS probe labelling (fragment/DMSO); higher = less target engagement (more negative = stronger competition), active = hit call of the paper (q ≤ 0.05, log2 ratio ≤ -1)
Settings in all cases: compound concentration: 200 uM; treatment time: 3 h
USP9X = USP9X (UniProt Q93008)
Procedure, shortened: (§1)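 HEK293T lysate (495 µg per sample, in Tris/CHAPS/IGEPAL buffer with protease inhibitors) was exposed in triplicate for 3 h to fragment at 200 µM or to vehicle, then to Biotin-Ahx-Ub-VS at 0.5 µM final for 1 h. Labelled DUBs were enriched on NeutrAvidin, digested with LysC and trypsin, and analysed by diaPASEF LC-MS/MS. Spectronaut label-free quantities were normalised to the global median, and values are average log2 ratios of fragment over vehicle from an unpaired t-test. Only proteins with ≥2 unique peptides were used.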

UniProt O00487 = target: UniProt O00487
UniProt O00487, sequence (O00487 whole entry): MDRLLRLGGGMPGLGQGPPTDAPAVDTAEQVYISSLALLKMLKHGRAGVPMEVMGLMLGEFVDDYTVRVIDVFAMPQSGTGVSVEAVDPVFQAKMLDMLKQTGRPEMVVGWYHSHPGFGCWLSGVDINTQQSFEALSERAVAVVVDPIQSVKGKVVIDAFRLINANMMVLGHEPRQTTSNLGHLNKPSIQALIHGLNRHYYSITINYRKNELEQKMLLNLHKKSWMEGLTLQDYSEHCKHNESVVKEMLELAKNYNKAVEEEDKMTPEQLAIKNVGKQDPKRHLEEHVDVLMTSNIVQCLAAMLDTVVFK
Procedure, shortened: as §1

UniProt O00507 = target: UniProt O00507
UniProt O00507, sequence (O00507 whole entry): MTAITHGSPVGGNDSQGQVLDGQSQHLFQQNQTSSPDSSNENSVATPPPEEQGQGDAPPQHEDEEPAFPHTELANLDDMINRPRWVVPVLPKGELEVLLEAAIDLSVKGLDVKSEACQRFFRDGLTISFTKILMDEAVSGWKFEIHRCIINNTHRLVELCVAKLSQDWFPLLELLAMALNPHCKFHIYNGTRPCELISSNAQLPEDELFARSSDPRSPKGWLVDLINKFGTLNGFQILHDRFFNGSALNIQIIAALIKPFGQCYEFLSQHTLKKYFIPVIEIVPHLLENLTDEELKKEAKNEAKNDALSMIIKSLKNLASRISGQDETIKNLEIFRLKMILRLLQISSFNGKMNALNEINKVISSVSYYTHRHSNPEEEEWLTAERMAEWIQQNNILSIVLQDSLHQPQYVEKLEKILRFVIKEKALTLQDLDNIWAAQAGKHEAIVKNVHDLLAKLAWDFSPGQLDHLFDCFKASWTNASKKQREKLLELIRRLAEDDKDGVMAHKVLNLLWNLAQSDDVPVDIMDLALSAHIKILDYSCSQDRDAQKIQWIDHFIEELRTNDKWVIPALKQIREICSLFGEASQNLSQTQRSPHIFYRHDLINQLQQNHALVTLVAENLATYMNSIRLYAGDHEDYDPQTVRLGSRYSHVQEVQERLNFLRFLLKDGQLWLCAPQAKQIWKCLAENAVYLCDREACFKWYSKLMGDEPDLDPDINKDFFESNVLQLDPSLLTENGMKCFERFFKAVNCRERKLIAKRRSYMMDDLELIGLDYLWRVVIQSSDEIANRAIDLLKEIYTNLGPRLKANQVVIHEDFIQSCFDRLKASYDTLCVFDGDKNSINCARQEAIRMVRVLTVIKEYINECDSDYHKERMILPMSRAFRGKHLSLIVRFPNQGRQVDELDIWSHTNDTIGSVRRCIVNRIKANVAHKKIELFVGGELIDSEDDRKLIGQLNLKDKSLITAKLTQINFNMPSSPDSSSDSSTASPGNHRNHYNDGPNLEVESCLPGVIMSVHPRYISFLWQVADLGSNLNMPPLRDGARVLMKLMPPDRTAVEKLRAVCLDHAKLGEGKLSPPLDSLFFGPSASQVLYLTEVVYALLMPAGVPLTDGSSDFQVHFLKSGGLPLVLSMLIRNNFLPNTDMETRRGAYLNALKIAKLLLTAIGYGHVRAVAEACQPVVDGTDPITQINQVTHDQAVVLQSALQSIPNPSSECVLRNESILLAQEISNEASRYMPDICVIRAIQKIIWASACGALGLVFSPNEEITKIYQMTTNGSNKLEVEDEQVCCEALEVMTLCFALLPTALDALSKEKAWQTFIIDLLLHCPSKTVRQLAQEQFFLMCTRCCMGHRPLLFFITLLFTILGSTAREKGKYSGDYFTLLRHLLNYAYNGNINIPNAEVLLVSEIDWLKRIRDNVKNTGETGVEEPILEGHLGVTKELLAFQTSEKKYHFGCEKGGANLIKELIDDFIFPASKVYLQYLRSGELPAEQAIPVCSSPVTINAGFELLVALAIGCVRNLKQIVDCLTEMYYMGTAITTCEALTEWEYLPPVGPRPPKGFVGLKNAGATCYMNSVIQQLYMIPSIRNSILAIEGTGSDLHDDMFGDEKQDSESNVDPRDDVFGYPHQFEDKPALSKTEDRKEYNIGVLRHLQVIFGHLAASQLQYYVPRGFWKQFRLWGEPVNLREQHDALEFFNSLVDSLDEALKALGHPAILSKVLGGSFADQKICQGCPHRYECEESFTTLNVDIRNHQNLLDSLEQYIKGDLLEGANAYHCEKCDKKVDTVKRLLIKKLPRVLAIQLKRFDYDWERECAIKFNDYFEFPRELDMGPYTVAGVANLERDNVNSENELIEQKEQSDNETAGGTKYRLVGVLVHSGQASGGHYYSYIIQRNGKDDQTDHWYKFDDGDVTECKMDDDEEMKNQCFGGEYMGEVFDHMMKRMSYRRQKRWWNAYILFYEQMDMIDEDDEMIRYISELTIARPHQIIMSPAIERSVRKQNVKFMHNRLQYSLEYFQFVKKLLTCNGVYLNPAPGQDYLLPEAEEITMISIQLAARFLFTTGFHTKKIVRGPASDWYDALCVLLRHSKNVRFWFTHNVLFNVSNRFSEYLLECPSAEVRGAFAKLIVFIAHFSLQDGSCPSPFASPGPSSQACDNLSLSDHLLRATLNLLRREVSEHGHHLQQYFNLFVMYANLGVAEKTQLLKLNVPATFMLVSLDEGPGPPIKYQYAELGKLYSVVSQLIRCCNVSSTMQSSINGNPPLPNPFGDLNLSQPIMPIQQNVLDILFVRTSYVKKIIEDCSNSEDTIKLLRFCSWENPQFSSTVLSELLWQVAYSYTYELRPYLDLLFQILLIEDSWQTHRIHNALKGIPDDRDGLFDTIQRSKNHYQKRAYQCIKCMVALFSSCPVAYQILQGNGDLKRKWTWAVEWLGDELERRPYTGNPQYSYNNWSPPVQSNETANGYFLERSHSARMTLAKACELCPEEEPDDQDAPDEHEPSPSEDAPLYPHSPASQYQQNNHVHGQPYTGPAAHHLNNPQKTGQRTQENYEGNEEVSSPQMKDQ
Procedure, shortened: as §1

UniProt P51784 = target: UniProt P51784
UniProt P51784, sequence (P51784 whole entry): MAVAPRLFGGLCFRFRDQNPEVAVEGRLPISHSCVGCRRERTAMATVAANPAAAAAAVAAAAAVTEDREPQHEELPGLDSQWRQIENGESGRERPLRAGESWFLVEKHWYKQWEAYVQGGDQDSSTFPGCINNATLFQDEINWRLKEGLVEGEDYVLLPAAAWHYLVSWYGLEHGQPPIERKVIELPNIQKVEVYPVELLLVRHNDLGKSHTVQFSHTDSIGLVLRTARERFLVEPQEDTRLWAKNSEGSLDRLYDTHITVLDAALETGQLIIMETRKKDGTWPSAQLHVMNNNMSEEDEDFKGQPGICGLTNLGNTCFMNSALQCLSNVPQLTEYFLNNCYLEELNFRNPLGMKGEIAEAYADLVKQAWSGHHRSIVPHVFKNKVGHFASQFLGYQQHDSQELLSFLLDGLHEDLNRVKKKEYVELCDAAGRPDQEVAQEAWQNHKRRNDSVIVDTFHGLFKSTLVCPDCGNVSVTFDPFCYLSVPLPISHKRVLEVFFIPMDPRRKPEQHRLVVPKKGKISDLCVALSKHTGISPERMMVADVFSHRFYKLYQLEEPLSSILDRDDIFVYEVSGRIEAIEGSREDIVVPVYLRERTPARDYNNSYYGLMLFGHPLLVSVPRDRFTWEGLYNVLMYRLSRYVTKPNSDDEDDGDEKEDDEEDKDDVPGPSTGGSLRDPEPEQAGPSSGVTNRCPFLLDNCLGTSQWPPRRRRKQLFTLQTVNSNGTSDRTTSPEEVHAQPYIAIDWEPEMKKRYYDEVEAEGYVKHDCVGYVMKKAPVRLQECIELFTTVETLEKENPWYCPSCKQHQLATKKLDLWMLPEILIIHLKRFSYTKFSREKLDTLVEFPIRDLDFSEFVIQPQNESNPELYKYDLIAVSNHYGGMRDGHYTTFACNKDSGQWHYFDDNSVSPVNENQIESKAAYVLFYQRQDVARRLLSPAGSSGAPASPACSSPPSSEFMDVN
Procedure, shortened: as §1

UniProt Q5T2D3 = target: T1, UniProt Q5T2D3
T1 sequence (whole entry): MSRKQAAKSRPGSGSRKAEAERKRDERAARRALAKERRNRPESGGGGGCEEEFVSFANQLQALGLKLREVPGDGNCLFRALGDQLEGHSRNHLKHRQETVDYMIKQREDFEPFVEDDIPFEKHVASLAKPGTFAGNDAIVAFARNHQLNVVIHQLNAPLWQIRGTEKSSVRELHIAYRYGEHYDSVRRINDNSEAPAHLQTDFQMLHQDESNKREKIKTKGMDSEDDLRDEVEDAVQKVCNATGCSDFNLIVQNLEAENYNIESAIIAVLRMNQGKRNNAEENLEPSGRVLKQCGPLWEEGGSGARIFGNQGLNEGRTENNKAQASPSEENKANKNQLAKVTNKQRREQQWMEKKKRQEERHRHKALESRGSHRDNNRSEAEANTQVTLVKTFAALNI
Procedure, shortened: as §1

UniProt Q8TE49 = target: T2, UniProt Q8TE49
T2 sequence (whole entry): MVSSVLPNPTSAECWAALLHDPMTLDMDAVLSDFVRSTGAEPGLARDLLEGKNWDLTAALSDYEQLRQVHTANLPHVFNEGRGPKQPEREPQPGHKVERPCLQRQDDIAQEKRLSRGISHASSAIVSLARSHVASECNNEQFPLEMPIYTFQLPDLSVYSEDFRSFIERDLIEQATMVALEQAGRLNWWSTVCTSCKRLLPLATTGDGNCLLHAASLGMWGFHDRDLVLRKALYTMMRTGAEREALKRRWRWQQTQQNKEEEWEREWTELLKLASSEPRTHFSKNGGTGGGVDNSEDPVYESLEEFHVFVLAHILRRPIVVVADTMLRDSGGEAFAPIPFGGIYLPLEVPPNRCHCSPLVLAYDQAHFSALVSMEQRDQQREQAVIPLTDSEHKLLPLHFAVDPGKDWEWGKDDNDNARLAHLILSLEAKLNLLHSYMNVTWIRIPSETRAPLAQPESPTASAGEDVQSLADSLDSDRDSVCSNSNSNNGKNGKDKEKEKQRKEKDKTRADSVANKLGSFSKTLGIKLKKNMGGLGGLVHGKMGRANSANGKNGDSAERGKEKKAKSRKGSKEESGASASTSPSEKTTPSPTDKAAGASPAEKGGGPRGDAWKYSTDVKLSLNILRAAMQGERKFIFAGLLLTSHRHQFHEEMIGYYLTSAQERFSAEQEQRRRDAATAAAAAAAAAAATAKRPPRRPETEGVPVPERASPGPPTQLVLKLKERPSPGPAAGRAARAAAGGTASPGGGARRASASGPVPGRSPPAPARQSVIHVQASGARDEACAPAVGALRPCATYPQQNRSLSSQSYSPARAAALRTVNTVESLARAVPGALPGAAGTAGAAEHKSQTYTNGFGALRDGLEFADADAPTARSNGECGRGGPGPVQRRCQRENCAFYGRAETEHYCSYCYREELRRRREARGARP
Procedure, shortened: as §1

UniProt Q9P2H5 = target: T3, UniProt Q9P2H5
T3 sequence (whole entry): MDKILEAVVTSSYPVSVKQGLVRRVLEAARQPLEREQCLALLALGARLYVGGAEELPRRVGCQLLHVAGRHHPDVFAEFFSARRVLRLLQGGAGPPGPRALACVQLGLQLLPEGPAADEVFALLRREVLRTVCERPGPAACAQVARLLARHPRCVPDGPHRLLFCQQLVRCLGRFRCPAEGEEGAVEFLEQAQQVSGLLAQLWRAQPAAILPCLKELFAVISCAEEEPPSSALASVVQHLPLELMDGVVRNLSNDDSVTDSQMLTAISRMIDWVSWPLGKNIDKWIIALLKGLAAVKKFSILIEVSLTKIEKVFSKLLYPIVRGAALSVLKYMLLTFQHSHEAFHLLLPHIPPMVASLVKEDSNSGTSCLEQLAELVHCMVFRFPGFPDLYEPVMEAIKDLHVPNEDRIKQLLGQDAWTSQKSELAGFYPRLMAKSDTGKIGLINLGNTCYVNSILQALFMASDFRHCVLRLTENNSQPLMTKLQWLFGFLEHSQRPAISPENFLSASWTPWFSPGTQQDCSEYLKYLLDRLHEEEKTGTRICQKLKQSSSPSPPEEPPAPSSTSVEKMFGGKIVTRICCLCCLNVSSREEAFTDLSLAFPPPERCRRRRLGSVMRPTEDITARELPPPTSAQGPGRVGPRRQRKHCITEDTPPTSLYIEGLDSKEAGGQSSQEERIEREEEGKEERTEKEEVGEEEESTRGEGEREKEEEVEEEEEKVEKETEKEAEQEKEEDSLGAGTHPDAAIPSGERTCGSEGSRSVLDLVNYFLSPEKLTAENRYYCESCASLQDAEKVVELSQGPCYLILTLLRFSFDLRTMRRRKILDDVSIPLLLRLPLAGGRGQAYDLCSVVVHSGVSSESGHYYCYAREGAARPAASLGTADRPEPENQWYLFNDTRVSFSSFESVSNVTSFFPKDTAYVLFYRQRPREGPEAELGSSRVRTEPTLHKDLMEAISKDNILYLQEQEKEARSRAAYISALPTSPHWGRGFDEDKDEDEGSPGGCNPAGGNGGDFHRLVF
Procedure, shortened: as §1

UniProt Q9UGI0 = target: T4, UniProt Q9UGI0
T4 sequence (whole entry): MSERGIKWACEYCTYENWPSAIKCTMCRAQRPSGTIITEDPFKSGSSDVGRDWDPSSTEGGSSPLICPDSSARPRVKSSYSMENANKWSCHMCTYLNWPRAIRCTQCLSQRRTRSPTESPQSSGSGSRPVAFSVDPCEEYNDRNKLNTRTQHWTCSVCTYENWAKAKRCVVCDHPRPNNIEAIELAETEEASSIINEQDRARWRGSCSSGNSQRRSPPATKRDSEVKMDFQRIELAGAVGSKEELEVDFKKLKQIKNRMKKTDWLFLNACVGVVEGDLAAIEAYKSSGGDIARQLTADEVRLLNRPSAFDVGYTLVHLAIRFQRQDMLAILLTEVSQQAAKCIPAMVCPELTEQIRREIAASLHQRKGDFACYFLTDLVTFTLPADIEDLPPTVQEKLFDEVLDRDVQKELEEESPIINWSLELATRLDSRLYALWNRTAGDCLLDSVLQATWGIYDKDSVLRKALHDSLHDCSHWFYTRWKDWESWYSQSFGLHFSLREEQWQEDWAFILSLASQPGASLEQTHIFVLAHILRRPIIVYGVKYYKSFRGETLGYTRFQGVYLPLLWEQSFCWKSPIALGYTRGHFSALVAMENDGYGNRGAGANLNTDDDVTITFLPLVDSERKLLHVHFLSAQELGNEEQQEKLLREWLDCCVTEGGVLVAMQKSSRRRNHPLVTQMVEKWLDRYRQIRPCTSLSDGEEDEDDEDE
Procedure, shortened: as §1

YOD1 = target: T5, YOD1 (UniProt Q5VVQ6)
T5 sequence (whole entry): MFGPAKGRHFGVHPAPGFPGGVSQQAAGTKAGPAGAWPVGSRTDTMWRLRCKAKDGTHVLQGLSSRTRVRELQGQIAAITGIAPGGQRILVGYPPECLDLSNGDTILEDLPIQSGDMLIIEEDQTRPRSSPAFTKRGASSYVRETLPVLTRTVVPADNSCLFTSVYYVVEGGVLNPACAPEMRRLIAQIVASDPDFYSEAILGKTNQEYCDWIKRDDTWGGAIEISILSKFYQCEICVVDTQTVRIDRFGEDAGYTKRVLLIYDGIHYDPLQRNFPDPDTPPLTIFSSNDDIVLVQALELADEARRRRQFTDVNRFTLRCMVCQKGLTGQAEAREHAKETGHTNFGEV
Procedure, shortened: as §1

Measured: log2 ratio of Biotin-Ahx-Ub-VS probe labelling

O=C(CCl)N1CCC(c2nc3ccccc3o2)CC1
inactive: USP9X -0.351 | UniProt O00487 -0.154 | UniProt O00507 -0.57 | UniProt P51784 -0.0526 | UniProt Q5T2D3 -0.14 | UniProt Q8TE49 -0.625 | UniProt Q9P2H5 -0.191 | UniProt Q9UGI0 -0.567 | YOD1 -0.217

Reference: the supplement of paper PMC11732987, “Enantioselective OTUD7B fragment discovery through chemoproteomics screening and high-throughput optimisation” (Communications Chemistry, 2025)
